± gives the standard deviation.
Tests used:
Conditions in all cases: modulator concentration 10 µM
[1] = system: RAW-Dual (murine macrophage reporter line); assay: NF-kB reporter (SEAP) activity fold change vs agonist alone; higher = enhanced NF-kB activity
Procedure, shortened: (§1)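 RAW-Dual murine macrophage reporter cells were plated at 50 000 per well in 384-well plates, pin-transferred compound to 10 μM final, and pre-incubated for 1 hour at 37 °C before a PRR agonist was added and the cells incubated overnight. NF-κB activity was read from supernatant SEAP with QUANTI-Blue at 620 nm absorbance, and IRF activity from Lucia luciferase with QUANTI-Luc by luminescence. Each signal was expressed as fold change by dividing by the mean agonist-only control on the same plate. Two replicate plates were averaged, with errors obtained by propagation.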

[2] = system: RAW-Dual (murine macrophage reporter line); assay: IRF reporter (Lucia luciferase) activity fold change vs agonist alone; higher = enhanced IRF activity
Procedure, shortened: as §1

[3] = system: RAW-Dual (murine macrophage reporter line); assay: viability score (confluency relative to resting cells, overnight) (fraction); higher = more viable, active = viable (0.7 or more)
Procedure, shortened: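 A compound met the cutoff when both of two confluency masks exceeded 70% of resting cells. Those masks were made with IncuCyte software from IncuCyte images of RAW-Dual macrophages treated overnight at 10 μM final. This is the basis of the viability score, which is confluency relative to resting cells.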

[4] = agonist: CpG ODN 1826 0.5 ug/mL

Structure (SMILES)	NF-kB reporter [1, 4]	NF-kB reporter ([1]; agonist: LPS 0.1 ug/mL)	NF-kB reporter ([1]; agonist: MPLA […])	IRF reporter ([2]; agonist: 3'3'-cGAMP 10 ug/mL)	IRF reporter ([2]; agonist: LPS 0.1 ug/mL)	IRF reporter ([2]; agonist: MPLA […])	viability score [3]
COc1ccc2cc1Oc1ccc(cc1)C[C@H]1c3c(cc4c(c3Oc3cc5c(cc3OC)CCN(C)[C@@H]5C2)OCO4)CCN1C	0.195 ± 0.011	1.09 ± 0.091	0.928 ± 0.059	0.786 ± 0.045	0.931 ± 0.099	0.889 ± 0.12	0.991 (active)
O=C(Nc1cc(C(F)(F)F)cc(C(F)(F)F)c1)c1cc2ccccc2o1	0.961 ± 0.082	1.05 ± 0.08	0.952 ± 0.12	0.953 ± 0.042	1.32 ± 0.25	1.03 ± 0.29	1.01 (active)
Cc1cc(-n2cc(C(=O)N3CCOCC3)nn2)ccc1F	1.06 ± 0.33	1.1 ± 0.075	1.02 ± 0.065	0.98 ± 0.045	1.01 ± 0.17	1.14 ± 0.17	0.991 (active)
CN1CCN(C(=O)c2cc(-c3ccccc3)nc3ccccc23)CC1	1.03 ± 0.11	0.906 ± 0.059	0.957 ± 0.043	0.941 ± 0.15	0.923 ± 0.051	0.884 ± 0.081	0.996 (active)
O=C(CSc1nc2c(c(=O)n1-c1ccccc1)SCC2)N1CCN(c2ccccc2)CC1	0.985 ± 0.08	1.09 ± 0.057	1.14 ± 0.036	1.15 ± 0.081	0.879 ± 0.046	0.953 ± 0.076	1 (active)
CCS(=O)(=O)N1CCC2(CC1)NC(=O)N(CCOc1ccccc1)C2=O	0.871 ± 0.041	1.05 ± 0.11	1.09 ± 0.078	0.996 ± 0.047	1.43 ± 0.25	1.58 ± 0.61	0.989 (active)
CCN(CC)c1ccc(C=C(C#N)c2n[nH]c(N)c2C#N)c(OC)c1	1.43 ± 0.16	0.885 ± 0.095	0.976 ± 0.092	0.577 ± 0.036	0.865 ± 0.12	1.18 ± 0.15	1.02 (active)
COc1cc(O)c(C(=O)Nc2nc(C(=O)NCCN(C(C)C)C(C)C)cs2)cc1OC	1.25 ± 0.33	1.01 ± 0.073	1.13 ± 0.087	0.997 ± 0.038	0.907 ± 0.1	0.973 ± 0.18	0.994 (active)
COCC(C)NC(=O)c1ccc(Cl)c(Cl)c1 (configuration not stated)	1.13 ± 0.12	0.926 ± 0.079	0.984 ± 0.043	0.953 ± 0.034	0.966 ± 0.05	0.992 ± 0.1	0.997 (active)
Cc1cn([C@@H]2C[C@@H](O)[C@H](CO)O2)c(=O)[nH]c1=O	1.12 ± 0.086	0.998 ± 0.054	1.01 ± 0.065	1.09 ± 0.18	0.886 ± 0.04	0.82 ± 0.15	1.01 (active)
O=[N+]([O-])c1ccc(N2CCOCC2)c(-c2nnn[nH]2)c1	0.98 ± 0.25	1.05 ± 0.11	0.918 ± 0.085	0.938 ± 0.045	1.11 ± 0.14	1.29 ± 0.17	0.996 (active)
Cc1cc(C(=O)Nc2ccc(-n3nnn(C)c3=O)cc2)c(C)o1	1.01 ± 0.077	1.05 ± 0.083	0.809 ± 0.041	0.985 ± 0.064	1.25 ± 0.076	1.28 ± 0.17	1.01 (active)
O=C(NCCC(CCO)c1ccccc1)c1cccc(Cl)c1 (configuration not stated)	1.11 ± 0.068	1.02 ± 0.082	0.946 ± 0.025	0.748 ± 0.027	0.967 ± 0.051	0.984 ± 0.096	1 (active)
Cc1ccc(-n2c(C)cc(C=NNC(=O)CN3CCOCC3)c2C)c(C)c1	0.928 ± 0.084	1.11 ± 0.1	1.09 ± 0.097	0.822 ± 0.024	1.09 ± 0.19	1.07 ± 0.082	1 (active)
Cc1c(Cl)cccc1S(=O)(=O)NCc1ccnc(N2CCCC2=O)c1	1.01 ± 0.055	1.03 ± 0.094	0.92 ± 0.043	0.993 ± 0.057	1.07 ± 0.079	1.03 ± 0.093	0.957 (active)
COC(=O)c1ccccc1NC(=O)CCc1ccc(Oc2cc([N+](=O)[O-])cc([N+](=O)[O-])c2)cc1	1.22 ± 0.11	1.08 ± 0.079	1.13 ± 0.072	0.431 ± 0.054	1.03 ± 0.17	0.766 ± 0.17	1.01 (active)
